Drawing on PubChem BioAssay, this text covers composite z-score, z-score and composite Z-score for five compounds.

The source made the active and inactive calls.

For test [1], the system named is Human papillomavirus type 1a protein E7 (residues 44-93). The experiment in a line: HPV1a E7 fragment binders on microarrays, primary screen, biochemical, small-molecule microarray, residues 44-93, 635 nm fluorescence (AID 1108).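 Further: E7 fragment applied at 1 µg/mL in TBST for 1 h at 4 C; score combines spot fluorescence with its signal to noise ratio.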 Particulars: small-molecule microarray binding, fluorescence 635 nm; higher = more signal.
Test [2] in a line: modulators of HCV replicon luciferase signal, primary screen, HCV replication inhibitor project, Huh7 cells, luciferase reporter (AID 1109).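 Further: huh7 hepatoma cells harbouring a luciferase neomycin HCV replicon reporter; luciferase luminescence as measure of HCV replicon replication; test concentration not given here.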 Particulars: 48 h, higher = more signal. A general note: Replicon systems follow genome replication, usually without infectious particles.
Test [3] has as its target Left-right determination factor 2 (Homo sapiens) (UniProt O00292). The experiment in a line: LEFTY2 binders on small-molecule microarrays, primary screen, biochemical, small-molecule microarray, 635 nm fluorescence scan (AID 1110). Particulars: LEFTY2 binding, higher = more signal.
For test [4], the target named is Calmodulin-1 (Homo sapiens) (UniProt P0DP23). The experiment in a line: CALM1 binders on microarrays, EGTA buffer, profiling panel, biochemical, small-molecule microarray, Cy5-labelled CALM1 (AID 1111).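 Further: labelled calmodulin applied in Tris saline Tween buffer holding calcium plus EGTA and DTT.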 Particulars: Cy5-CALM1 binding fluorescence, higher = more signal.
Test [5] has the same target. The experiment in a line: calcium-bound CALM1 binders on microarrays, profiling panel, artefact control for SMM control-protein annotation, biochemical, small-molecule microarray, Cy5-labelled CALM1, plus calcium (AID 1112).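 Further: score merges spot fluorescence with signal to noise from triplicate slides.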 Particulars: Cy5-CALM1 binding fluorescence, higher = more signal.
Test [6] in a line: small-molecule microarray binders of probe aWnt5a, primary screen, biochemical, biotinylated probe, 635/667 nm fluorescence (AID 1113).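 Further: score merges 667 nm fluorescence intensity with signal-to-noise per printed feature.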 Particulars: higher = more signal.
Test [7] is described as follows: small-molecule microarray binders of probe aShh, primary screen, biochemical, biotinylated probe, 635/667 nm fluorescence (AID 1114).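 Further: probe is biotin-labelled aShh protein from a stem cell growth factor screen; measures binding of labelled protein to compounds printed on the slide; score merges feature fluorescence at 667 nm with signal-to-noise.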 Particulars: higher = more signal.
Test [8] is described as follows: small-molecule microarray binders of probe aNog, primary screen, biochemical, biotinylated probe, 635/667 nm fluorescence (AID 1115).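 Further: probe is biotinylated aNog protein used at 0.15 µg/mL for 1 h at 4 C; z-score combines 667 nm fluorescence of each spot with its signal to noise.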 Particulars: higher = more signal.
Test [9] concerns the target Torsin-1A-interacting protein 1 (Homo sapiens) (UniProt Q5JTV8). The experiment in a line: LAP1 binders from COS7 cell lysate, primary screen, small-molecule microarray, 635/667 nm fluorescence (AID 1116). Particulars: COS7-hLAP1 lysate binding, 635 nm fluorescence, higher = more signal.
Test [10] has as its target Alpha-bungarotoxin (Bungarus multicinctus) (UniProt P60615). The experiment in a line: alpha-bungarotoxin binders on microarray, profiling panel, artefact control for SMM control protein annotation, biochemical, small-molecule microarray, Alexa647 label, 635/667 nm fluorescence (AID 1117). Particulars: alpha-BTX-A647 binding fluorescence, higher = more signal.
In test [11] the target is Albumin (Bos taurus) (UniProt P02769). The experiment in a line: bovine serum albumin binders on microarray, profiling panel, artefact control for SMM control protein annotation, biochemical, small-molecule microarray, Alexa647 label, 635/667 nm fluorescence (AID 1118).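 Further: score merges 667 nm emission intensity and signal-to-noise per printed compound spot.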 Particulars: BSA-A647 binding, fluorescence 635 nm, higher = more signal.
Sequence of Albumin (Bos taurus) (P02769 whole entry, looked up): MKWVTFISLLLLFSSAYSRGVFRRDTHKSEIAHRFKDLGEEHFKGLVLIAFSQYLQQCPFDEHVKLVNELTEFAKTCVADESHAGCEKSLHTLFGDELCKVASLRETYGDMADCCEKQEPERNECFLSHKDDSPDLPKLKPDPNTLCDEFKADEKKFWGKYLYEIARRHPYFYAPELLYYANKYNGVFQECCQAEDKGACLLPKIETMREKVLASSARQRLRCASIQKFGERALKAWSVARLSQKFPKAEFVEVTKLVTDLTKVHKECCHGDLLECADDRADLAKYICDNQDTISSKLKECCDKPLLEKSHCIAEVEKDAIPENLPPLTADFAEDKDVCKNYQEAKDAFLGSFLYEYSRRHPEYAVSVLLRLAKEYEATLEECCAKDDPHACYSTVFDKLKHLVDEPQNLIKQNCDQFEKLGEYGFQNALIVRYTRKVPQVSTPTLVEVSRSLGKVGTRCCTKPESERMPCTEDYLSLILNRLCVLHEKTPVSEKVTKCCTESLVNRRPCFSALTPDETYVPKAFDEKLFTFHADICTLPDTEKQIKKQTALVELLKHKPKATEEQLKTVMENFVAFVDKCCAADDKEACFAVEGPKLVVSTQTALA
The nature of test [12]: small-molecule microarray binders of probe aXIP, primary screen, biochemical, NeuroSMM set, 635/667 nm fluorescence (AID 1119).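 Further: probe is the protein aXip251-270 applied at 1 µg/mL to compound-printed slides; binding of probe to printed compounds measured as 667 nm fluorescence plus signal to noise.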 Particulars: higher = more signal, called active from +8 up or from −8 down.
A short description of test [13]: small-molecule binders of probe aNOTCH3, primary screen, biochemical, small-molecule microarray, 635/667 nm fluorescence (AID 1120).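 Further: probe is a biotin-tagged antibody raised against NOTCH3 rather than NOTCH3 protein; score merges spot fluorescence near 667 nm with spot signal to noise.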 Particulars: higher = more signal.
Test [14] can be described thus: small-molecule binders of probe aNOTCH2, primary screen, biochemical, small-molecule microarray, 635/667 nm fluorescence (AID 1121).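 Further: score merges feature fluorescence read at 667 nm with its signal to noise.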 Particulars: higher = more signal.
The target of test [15] is Carbonic anhydrase 2 (Homo sapiens) (UniProt P00918). The experiment in a line: CAII small-molecule binders, profiling panel, biochemical, small-molecule microarray, Alexa647-labelled CAII (AID 1122). Particulars: CAII-A647 binding fluorescence, higher = more signal.
Test [16] is described as follows: COS7 lysate on small-molecule microarray, probe aHis, 635 nm (AID 1123).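 Further: z-score combines 667nm fluorescence intensity with signal-to-noise per printed compound spot.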 Particulars: COS7 cell lysate, fluorescence, higher = more signal.
Test [17] in a line: compound binding in COS7 lysate, probe aLAP1, primary screen, cell lysate, small-molecule microarray (AID 1124).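 Further: lysate comes from COS7 cells expressing LAP1 and is applied at 0.3 µg/mL; score merges spot fluorescence near 667 nm with signal-to-noise over triplicate slides.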 Particulars: probe aLAP1, fluorescence, higher = more signal.
In test [18] the test system is Sam68 (KHDRBS1). The experiment in a line: Sam68 small-molecule binders, primary screen, biochemical, small-molecule microarray, 635 nm fluorescence (AID 1125).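 Further: score merges 667 nm channel intensity with signal to noise over triplicate slides.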 Particulars: small-molecule microarray binding, higher = more signal.
In test [19] the test system is Chordin-like protein 2 (CHRDL2). The experiment in a line: CHRDL2 small-molecule binders, primary screen, biochemical, small-molecule microarray, 635 nm fluorescence (AID 1126).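 Further: printed compound slides probed with Chrdl2 protein at 4 µg/mL for 1 h at 4 C; score merges 667 nm emission intensity with signal to noise over three replicate slides.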 Particulars: small-molecule microarray binding, fluorescence 635 nm; higher = more signal.
The target in test [20] is Concanavalin-A (Canavalia ensiformis) (UniProt P02866). The experiment in a line: ConA small-molecule binders, primary screen, artefact control for SMM control protein annotation, biochemical, small-molecule microarray, Alexa647 label, 635 nm (AID 1127).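 Further: z combines 667 nm emission intensity with signal-to-noise across three replicate slides.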 Particulars: ConA-A647 binding fluorescence, higher = more signal.
Sequence of Concanavalin-A (Canavalia ensiformis) (P02866 whole entry, looked up): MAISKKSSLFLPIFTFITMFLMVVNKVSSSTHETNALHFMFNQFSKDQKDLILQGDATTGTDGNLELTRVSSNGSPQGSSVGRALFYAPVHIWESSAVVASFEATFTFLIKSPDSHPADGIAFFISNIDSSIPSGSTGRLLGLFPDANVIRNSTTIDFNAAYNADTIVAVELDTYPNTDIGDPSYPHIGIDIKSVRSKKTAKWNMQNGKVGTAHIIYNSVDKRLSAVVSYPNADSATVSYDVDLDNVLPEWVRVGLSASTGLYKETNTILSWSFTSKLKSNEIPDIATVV

Sequence of Left-right determination factor 2 (Homo sapiens) (O00292 whole entry, looked up): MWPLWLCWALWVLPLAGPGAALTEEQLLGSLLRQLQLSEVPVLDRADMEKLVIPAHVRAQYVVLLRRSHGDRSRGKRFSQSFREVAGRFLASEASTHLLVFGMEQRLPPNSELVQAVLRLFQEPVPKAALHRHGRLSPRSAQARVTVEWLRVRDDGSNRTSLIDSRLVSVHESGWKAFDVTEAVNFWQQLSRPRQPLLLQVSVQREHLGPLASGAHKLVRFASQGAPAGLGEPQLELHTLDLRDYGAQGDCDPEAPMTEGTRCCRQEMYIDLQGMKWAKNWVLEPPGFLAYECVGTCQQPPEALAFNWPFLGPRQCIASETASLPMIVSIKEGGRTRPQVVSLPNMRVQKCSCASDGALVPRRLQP
Sequence of Alpha-bungarotoxin (Bungarus multicinctus) (P60615 whole entry, looked up): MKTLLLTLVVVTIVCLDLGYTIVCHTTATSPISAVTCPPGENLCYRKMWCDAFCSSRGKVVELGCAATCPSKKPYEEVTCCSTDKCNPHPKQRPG
Sequence of Torsin-1A-interacting protein 1 (Homo sapiens) (Q5JTV8 whole entry, looked up): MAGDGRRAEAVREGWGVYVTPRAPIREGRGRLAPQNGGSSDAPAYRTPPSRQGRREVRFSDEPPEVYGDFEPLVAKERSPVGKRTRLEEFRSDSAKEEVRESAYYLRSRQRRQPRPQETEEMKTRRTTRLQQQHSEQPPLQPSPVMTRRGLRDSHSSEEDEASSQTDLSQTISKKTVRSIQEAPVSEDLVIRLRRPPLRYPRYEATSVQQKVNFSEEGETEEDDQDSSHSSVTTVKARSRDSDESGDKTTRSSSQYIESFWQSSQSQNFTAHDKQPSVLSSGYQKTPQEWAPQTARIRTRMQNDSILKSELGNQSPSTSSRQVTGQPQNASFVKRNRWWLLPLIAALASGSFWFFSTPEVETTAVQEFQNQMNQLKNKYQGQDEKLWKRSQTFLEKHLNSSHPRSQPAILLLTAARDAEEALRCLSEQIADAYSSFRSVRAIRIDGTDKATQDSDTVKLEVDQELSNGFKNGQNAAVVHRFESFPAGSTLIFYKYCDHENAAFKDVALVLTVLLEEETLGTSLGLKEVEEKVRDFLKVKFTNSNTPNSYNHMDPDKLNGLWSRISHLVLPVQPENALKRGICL

As to `O=c1cccc(-c2ccc(F)cc2)o1`, the composite z-score in test [1] is -0.399; in [3], 0.55; in [4], -0.236; in test [5], -0.33; in test [6], -0.1; in [7], 0.216. Also, the composite z-score in [8] is 0.0416; in test [9], -0.184; in [10], 0.241; in [11], 0.445; in [13], 0.176; in test [14] it was -0.0527. For the same compound, the composite z-score is -0.114 in test [15]; -0.218 in test [16]; 0.403 in test [17]; 0.501 in test [18]; 0.556 in test [19]; 0.354 in test [20]. In addition, the z-score in [2] was -0.228. The composite Z-score in test [12] was -0.261 (inactive).
In the case of `COC(=O)[C@@]1(Cc2ccccc2)[C@H]2c3cc(C(=O)N(C)C)n(CCn4cc([N+](=O)[O-])nc4C)c3C[C@H]2CN1C(=O)c1ccccc1`, the composite z-score in [1] was 1.15; in [3], 0.0356; in [4] it was 0.437; in [5] it was 0.361; in test [6], 0.0162; in test [7] it was 0.0952. Moreover, the composite z-score was 0.576 in test [8]; 2.83 in [9]; 0.413 in test [10]; 0.89 in test [11]; 0.16 in test [13]; -0.0254 in [14]. For the same compound, the composite z-score in [15] was 0.888; in test [16], 2.56; in test [17], 0.697; in test [18], 1.1; in test [19], -0.113; in test [20], 0.526. The z-score in test [2] was -0.347. The composite Z-score in test [12] is 0.0327 (inactive).
For `CN1C(=O)C2C=CC(C(O)c3cc(C(F)(F)F)cc(C(F)(F)F)c3)N(Nc3ccccc3)C2C1=O` (stereo not given), the composite z-score was 0.792 in [1]; -0.715 in test [3]; 0.345 in [4]; -0.151 in [5]; -0.0346 in [6]; -0.138 in test [7]. Besides, the composite z-score was 0.369 in [8]; 1.68 in test [9]; 0.0299 in test [10]; 0.969 in test [11]; -0.149 in test [13]; -0.147 in test [14]. The composite z-score in [15] is 0.831; in test [16], 2.96; in test [17], -0.23; in [18], 0.891; in [19], -0.616; in [20] it was -0.0932. In test [2], this compound returned a z-score of -1.08. Also, in test [12], the composite Z-score was 0.309 (inactive).
Regarding `COc1cc(NN2C(C(O)C3CCCCC3)C=CC3C(=O)N(C)C(=O)C32)cc(OC)c1OC` (stereo not given), the composite z-score stood at 1.44 in test [1]; 0.0347 in [3]; 2.01 in test [4]; 0.964 in [5]; 0.265 in test [6]; 0.417 in [7]. For the same compound, the composite z-score in [8] worked out at 1.32; in [9], 1.32; in [10] it was 1.72; in [11], 1.04; in test [13], 0.678; in [14] it was 0.22. For the same compound, the composite z-score in test [15] was 0.424; in [16], 2.78; in test [17], 0.339; in test [18], 1.32; in [19] it was -0.531; in [20], 1.15. In addition, in test [2], the z-score is -0.611. Also, the composite Z-score in [12] was 1.37 (inactive).
Regarding `CCc1cccc(NC(=O)O[C@H]2[C@H](OC(=O)Nc3ccccc3)[C@H](OC(=O)Nc3ccccc3)[C@@H](OC)O[C@@H]2CO)c1`, the composite z-score is 1.44 in [1]; 0.0274 in [3]; 1.26 in [4]; -0.101 in test [5]; -0.0006 in test [6]; 0.23 in test [7]. Besides, the composite z-score in test [8] is 1.11; in [9], 1.03; in test [10] it was 0.0456; in test [11], 0.902; in test [13] it was 0.211; in [14], -0.0481. Further, the composite z-score was 0.663 in [15]; 2.57 in [16]; 0.814 in test [17]; 1.29 in test [18]; -0.539 in [19]; 1 in test [20]. Besides, the z-score in test [2] is -3.86. In addition, in [12], the composite Z-score was 1.21 (inactive).
